Calls of active or inactive are those of the source. The calls were made as follows: active = hit-call score of the fitted dose curve at least 0.9, where 1 is the maximum; inactive = score below 0.9.
Experiments:
[1] = APR_HepG2_CellCycleArrest_24hr: Apredica 24-hour HepG2 Assay for Cell Cycle Arrest (AID 2282905); settings: imaging, actives raise or lower the signal;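 also: cell cycle arrest scored as ratio of 2N to 4N nuclear DNA content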
Summary of the method: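 HepG2 cells were exposed to compounds at 0.39–200 uM (ten concentrations, duplicate) in 0.5% v/v DMSO for 24 hr. After formaldehyde fixation and Triton permeabilization, Hoechst 33342-stained nuclei were imaged at 20x; DNA content was quantified, with bidirectional fitting against DMSO.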

[2] = APR_HepG2_NuclearSize_24hr: Apredica 24-hour HepG2 Assay for Nuclear Size (AID 2282907); settings: high-content imaging, actives raise or lower the signal
Summary of the method: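 HepG2 human liver cells were exposed for 24 hr to compounds at 0.39–200 uM (ten concentrations, duplicate) in 0.5% v/v DMSO. They were then formaldehyde-fixed, Triton-permeabilized and Hoechst 33342-stained, and nuclear diameter was imaged at 20x. Bidirectional fits were made against DMSO.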

[3] = APR_HepG2_CellLoss_24hr: Apredica 24-hour HepG2 Assay for Cell Loss (AID 2282908); settings: high-content imaging;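 as to AC50: fit in both directions so a hit may be cell loss or gain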
Summary of the method: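 Compounds were tested at 0.39–200 uM in duplicate with 0.5% v/v DMSO final. Cells were then fixed in 3.7% formaldehyde, Hoechst 33342 nuclei were imaged at 20x by HCS, and cell number was fitted bidirectionally against DMSO.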

[4] = APR_HepG2_MicrotubuleCSK_24hr: Apredica 24-hour HepG2 Assay for Microtubule CSK Stabilty (AID 2282909); settings: HepG2 microtubule cytoskeleton imaging, actives raise or lower the signal
Summary of the method: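 HepG2 cells exposed 24 h to compounds at 0.39–200 uM (duplicate, 0.5% v/v DMSO final), then fixed, permeabilized and immunostained for alpha-tubulin with Hoechst 33342. Cytoskeleton imaged at 20x; bidirectional fit versus DMSO baseline.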

[5] = APR_HepG2_MitoticArrest_24hr: Apredica 24-hour HepG2 Assay for Mitotic Arrest (AID 2282910); settings: high-content imaging, actives raise or lower the signal
Summary of the method: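 HepG2 human liver cells were exposed to compounds at 0.39–200 uM (10 concentrations, duplicate) in 0.5% v/v DMSO for 24 hr, then fixed and immunostained for phospho-histone H3 with Hoechst 33342. Mitotic arrest came from HCS fluorescent imaging, fitted bidirectionally against DMSO.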

[6] = APR_HepG2_MitoMembPot_24hr: Apredica 24-hour HepG2 Assay for Mitochondrial Membrane Potential (AID 2282911); settings: imaging, actives raise or lower the signal
Summary of the method: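 Cells are dosed for 24 hr across 0.39 to 200 uM with solvent held at 0.5% DMSO. They are then stained with 250 nM MitoTracker Red CMXRos for 30 min, fixed in 3.7% formaldehyde and imaged.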

[7] = APR_HepG2_MitoMass_24hr: Apredica 24-hour HepG2 Assay for Mitochondrial Mass (AID 2282912); settings: high-content imaging, actives raise or lower the signal
Summary of the method: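 Human HepG2 liver cells were exposed for 24 hr to compounds at 0.39–200 uM (duplicates, 0.5% v/v DMSO final). They were stained live with 250 nM MitoTracker Red CMXRos for 30 min, fixed in 3.7% formaldehyde, and imaged by HCS fluorescence; signals were fitted bidirectionally against DMSO.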

[8] = APR_HepG2_p53Act_24hr: Apredica 24-hour HepG2 Assay for p53 Activation (AID 2282913); settings: high-content imaging, actives raise or lower the signal;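 also: p53 protein immunofluorescence averaged per cell in HepG2 with Hoechst nuclei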
Summary of the method: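 Human HepG2 liver cells; 24 hr cpd treatment, 0.39–200 uM, 0.5% DMSO final. Fixed in 3.7% formaldehyde, permeabilized with 0.5% Triton X-100, stained with anti-p53/Cy5 plus Hoechst 33342. Six images per well at 20x; gain or loss vs DMSO.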

[9] = APR_HepG2_CellCycleArrest_72hr: Apredica 72-hour HepG2 Assay for Cell Cycle Arrest (AID 2282914); settings: high-content imaging, actives raise or lower the signal
Summary of the method: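 Read-out is Hoechst-stained nuclear DNA content measured by automated fluorescence imaging (20x, six images per well), fitted in both directions relative to DMSO. Human HepG2 liver cells received 0.39–200 uM compound for 72 hr at 0.5% v/v DMSO.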

[10] = APR_HepG2_CellLoss_72hr: Apredica 72-hour HepG2 Assay for Cell Loss (AID 2282915); settings: high-content imaging
Summary of the method: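 HepG2 cells were exposed for 72 hr to compounds at 0.39–200 uM (ten concentrations, duplicate) in 0.5% v/v final DMSO. Nuclei were stained with Hoechst 33342 after 3.7% formaldehyde fixation, imaged at 20x, and counted; fits bidirectional versus DMSO.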

[11] = APR_HepG2_P-H2AX_72hr: Apredica 72-hour HepG2 Assay for H2AX Phosphorylation (AID 2282916); settings: imaging, actives raise or lower the signal;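 also: phospho-histone H2A.x immunostain intensity per cell marking DNA damage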
Summary of the method: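 HepG2 human liver cells were exposed for 72 hr to compounds at 0.39–200 uM (10 concentrations, duplicate per plate) in 0.5% v/v DMSO. Fixed, permeabilized cells were immunolabeled for phospho-histone H2A.x with Hoechst 33342 and imaged by HCS fluorescence; bidirectional fit versus DMSO.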

[12] = APR_HepG2_MitoMembPot_72hr: Apredica 72-hour HepG2 Assay for Mitochondrial Membrane Potential (AID 2282917); settings: imaging, actives raise or lower the signal
Summary of the method: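 HepG2 cells exposed 72 h to compounds at 0.39–200 uM (0.5% v/v DMSO, duplicates); MitoTracker Red CMXRos 250 nM loaded 30 min before 3.7% formaldehyde fixation, imaged by HCS fluorescence. Bidirectional fit versus DMSO.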

[13] = APR_HepG2_MitoticArrest_72hr: Apredica 72-hour HepG2 Assay for Mitotic Arrest (AID 2282918); settings: high-content imaging, actives raise or lower the signal
Summary of the method: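 Read-out is phospho-histone H3 immunofluorescence with Hoechst nuclear segmentation, imaged at 20x. Human HepG2 liver cells received ten concentrations (0.39–200 uM, final DMSO 0.5% v/v) for 72 hr before fixation. Gain or loss of signal was fitted relative to DMSO.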

[14] = APR_HepG2_MicrotubuleCSK_72hr: Apredica 72-hour HepG2 Assay for Microtubule CSK Stabilty (AID 2282919); settings: HepG2 microtubule cytoskeleton, high-content imaging, actives raise or lower the signal
Summary of the method: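 HepG2 human liver cells were dosed for 72 h at ten concentrations from 0.39 to 200 uM in duplicate (0.5% v/v DMSO final). Fixed, permeabilized cells were immunostained for alpha-tubulin (Cy5) with a Hoechst counterstain and imaged at 20x.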

[15] = APR_HepG2_P-H2AX_24hr: Apredica 24-hour HepG2 Assay for H2AX Phosphorylation (AID 2282920); settings: high-content imaging, actives raise or lower the signal
Summary of the method: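 HepG2, 24 hr, cpd 0.39–200 uM (10 conc, duplicate), DMSO 0.5% v/v final. Fix 3.7% formaldehyde, Triton X-100 permeabilize, anti-phospho-H2A.x 1:200 + Hoechst 2 ug/mL. Imaged, bidirectional fit vs DMSO.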

[16] = APR_HepG2_StressKinase_72hr: Apredica 72-hour HepG2 Assay for Stress Kinase (AID 2282921); settings: HepG2 stress kinase (phospho-c-Jun) imaging, actives raise or lower the signal
Summary of the method: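 Cells were exposed for 72 h to ten concentrations (0.39–200 uM, duplicate) at 0.5% v/v DMSO final, then fixed with 3.7% formaldehyde, permeabilized and immunostained for phospho-c-Jun (Cy3 secondary) with Hoechst nuclear counterstain.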

[17] = APR_HepG2_StressKinase_24hr: Apredica 24-hour HepG2 Assay for Stress Kinase (AID 2282922); settings: HepG2 stress kinase (phospho-c-Jun) imaging, actives raise or lower the signal
Summary of the method: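 HepG2 cells exposed 24 hr to compound at 0.39–200 uM (10 concentrations, duplicate), 0.5% v/v DMSO final. Fixed in 3.7% formaldehyde, permeabilized with Triton X-100, immunolabeled for phospho-c-Jun with Hoechst 33342; HCS fluorescence imaging, bidirectional fit versus DMSO.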

[18] = APR_HepG2_p53Act_72hr: Apredica 72-hour HepG2 Assay for p53 Activation (AID 2282923); settings: high-content imaging, actives raise or lower the signal;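 also: average cellular p53 protein immunofluorescence intensity in HepG2 cells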
Summary of the method: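 Cells were dosed for 72 hr with compounds at 0.39–200 uM in duplicate (final DMSO 0.5% v/v), then fixed in 3.7% formaldehyde, permeabilized with Triton X-100 and immunostained for p53 (Cy5) with Hoechst 33342 nuclear counterstain.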

[19] = APR_HepG2_MitoMass_72hr: Apredica 72-hour HepG2 Assay for Mitochondrial Mass (AID 2282924); settings: high-content imaging, actives raise or lower the signal;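 also: MitoTracker Red CMXRos stain intensity per cell imaged as mitochondrial mass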
Summary of the method: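 HepG2 cells were exposed for 72 hr to compounds at 0.39–200 uM (ten concentrations, duplicate, 0.5% v/v DMSO final). Live cells were stained with 250 nM MitoTracker Red CMXRos for 30 min, then fixed in 3.7% formaldehyde and imaged by HCS fluorescence.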

[20] = APR_HepG2_NuclearSize_72hr: Apredica 72-hour HepG2 Assay for Nuclear Size (AID 2282925); settings: high-content imaging, actives raise or lower the signal
Summary of the method: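 HepG2 cells were exposed to compounds at ten concentrations from 0.39 to 200 uM (duplicate, 0.5% DMSO final) for 72 hr. After fixation in 3.7% formaldehyde, nuclei were stained with Hoechst 33342 (2 ug/mL) and imaged at 20x.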

Measured: AC50

CN(C)c1ccc(C(=O)c2ccc(N(C)C)cc2)cc1
active: [1] 4.79 µM | [3] 1.64 µM | [4] 403 nM | [5] 0.538 µM | [8] 0.317 µM | [9] 0.639 µM | [10] 1.75 µM | [11] 15.4 µM | [13] 16.5 µM | [15] 26.7 µM | [16] 9.87 µM | [17] 14 µM | [18] 0.292 µM | [19] 0.855 µM | [20] 1.91 µM
inactive: [2] | [6] | [7] | [12] | [14]

COC(=O)Nc1nc2ccccc2[nH]1
inactive: [2] | [4] | [6] | [7] | [12] | [13] | [14]
active: [1] 15.4 µM | [3] 7.04 µM | [5] 3.45 µM | [8] 3.13 µM | [9] 13.4 µM | [10] 5.59 µM | [11] 5.9 µM | [15] 5.54 µM | [16] 6.75 µM | [17] 36.3 µM | [18] 2.8 µM | [19] 5.43 µM | [20] 9.08 µM

CC(C)N(Cc1ccccc1)C(=O)C(C)(C)C
inactive: [1] | [2] | [3] | [4] | [5] | [6] | [7] | [8] | [9] | [10] | [11] | [12] | [13] | [14] | [15] | [16] | [17] | [18] | [19] | [20]

CN(C)C(=O)Nc1ccc(Cl)cc1
inactive: [1] | [2] | [3] | [4] | [5] | [6] | [7] | [8] | [9] | [10] | [11] | [12] | [13] | [14] | [16] | [17] | [18] | [19] | [20]

O=C(O)C1C2CCC(O2)C1C(=O)O (centres undefined)
active: [5] 26.6 µM | [7] 41.4 µM | [8] 24.4 µM | [10] 21.5 µM | [11] 22.2 µM | [13] 19.6 µM | [15] 29.4 µM | [18] 21.2 µM | [19] 50.2 µM | [20] 36 µM
inactive: [1] | [2] | [3] | [4] | [6] | [9] | [12] | [14] | [16] | [17]

Nc1ccc(Oc2ccc(N)cc2)cc1
inactive: [1] | [2] | [3] | [4] | [5] | [6] | [7] | [8] | [9] | [10] | [11] | [12] | [13] | [14] | [15] | [16] | [17] | [18] | [19] | [20]

CO[C@@H]1[C@H](OC(=O)NC(=O)CCl)CC[C@]2(CO2)[C@H]1[C@@]1(C)O[C@@H]1CC=C(C)C
inactive: [1] | [2] | [3] | [4] | [5] | [6] | [7] | [8] | [9] | [10] | [11] | [12] | [13] | [14] | [15] | [16] | [17] | [18] | [19] | [20]

— PubChem BioAssay (EPA / NIEHS)
